Experimental data as given in the supplement of paper PMC11732987, “Enantioselective OTUD7B fragment discovery through chemoproteomics screening and high-throughput optimisation” (Communications Chemistry, 2025).

How the values were obtained:
Assay in all cases: log2 ratio of Biotin-Ahx-Ub-VS probe labelling (fragment/DMSO); higher = less target engagement (more negative = stronger competition), active = hit call of the paper (q ≤ 0.05, log2 ratio ≤ -1)
Settings in all cases: compound concentration: 200 uM; treatment time: 3 h
[1] = target: T1, ALG13 (UniProt Q9NP73)
T1 sequence (whole entry): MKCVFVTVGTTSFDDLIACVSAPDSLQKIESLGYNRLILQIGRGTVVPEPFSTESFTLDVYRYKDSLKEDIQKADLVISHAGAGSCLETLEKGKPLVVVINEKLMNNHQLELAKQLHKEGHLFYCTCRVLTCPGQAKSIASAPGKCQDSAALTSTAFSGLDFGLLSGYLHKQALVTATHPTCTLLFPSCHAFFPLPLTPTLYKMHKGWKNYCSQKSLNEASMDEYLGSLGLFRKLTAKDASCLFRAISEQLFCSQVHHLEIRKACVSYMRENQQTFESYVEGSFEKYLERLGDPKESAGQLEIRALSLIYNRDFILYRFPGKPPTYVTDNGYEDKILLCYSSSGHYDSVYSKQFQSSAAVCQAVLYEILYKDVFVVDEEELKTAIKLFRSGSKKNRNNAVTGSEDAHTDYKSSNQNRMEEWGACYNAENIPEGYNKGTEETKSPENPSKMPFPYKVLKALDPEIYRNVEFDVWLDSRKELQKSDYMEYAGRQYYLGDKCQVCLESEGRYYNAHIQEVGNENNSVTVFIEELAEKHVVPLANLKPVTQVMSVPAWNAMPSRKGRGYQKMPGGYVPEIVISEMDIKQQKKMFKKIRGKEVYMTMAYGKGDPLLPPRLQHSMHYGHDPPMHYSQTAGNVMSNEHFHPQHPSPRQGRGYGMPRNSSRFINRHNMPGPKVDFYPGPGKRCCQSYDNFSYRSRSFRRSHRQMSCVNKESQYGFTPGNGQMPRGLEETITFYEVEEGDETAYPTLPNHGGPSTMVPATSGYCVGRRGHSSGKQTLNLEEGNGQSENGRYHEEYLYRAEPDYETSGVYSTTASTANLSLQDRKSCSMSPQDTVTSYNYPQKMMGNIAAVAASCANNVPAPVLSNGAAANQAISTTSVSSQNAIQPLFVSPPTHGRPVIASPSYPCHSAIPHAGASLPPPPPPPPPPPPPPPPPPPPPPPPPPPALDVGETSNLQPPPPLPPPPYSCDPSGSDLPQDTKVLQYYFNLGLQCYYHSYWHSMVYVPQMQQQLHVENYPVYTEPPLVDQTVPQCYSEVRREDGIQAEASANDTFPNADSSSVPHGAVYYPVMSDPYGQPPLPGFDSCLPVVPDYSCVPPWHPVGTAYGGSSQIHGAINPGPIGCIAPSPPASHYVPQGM
How it was run: (§1)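 In triplicate, 495 µg of HEK293T lysate per sample was incubated with fragment at 200 µM or vehicle for 3 h. Biotin-Ahx-Ub-VS was then added to 0.5 µM final for 1 h, and labelled DUBs were captured with NeutrAvidin, digested with LysC and trypsin, and measured by diaPASEF LC-MS/MS. Data are average log2 fragment/vehicle ratios by unpaired t-test from global-median-normalised Spectronaut label-free quantities, restricted to proteins with ≥2 unique peptides.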

[2] = target: ATXN3 (UniProt P54252)
How it was run: as §1

[3] = target: T2, BAP1 (UniProt Q92560)
T2 sequence (whole entry): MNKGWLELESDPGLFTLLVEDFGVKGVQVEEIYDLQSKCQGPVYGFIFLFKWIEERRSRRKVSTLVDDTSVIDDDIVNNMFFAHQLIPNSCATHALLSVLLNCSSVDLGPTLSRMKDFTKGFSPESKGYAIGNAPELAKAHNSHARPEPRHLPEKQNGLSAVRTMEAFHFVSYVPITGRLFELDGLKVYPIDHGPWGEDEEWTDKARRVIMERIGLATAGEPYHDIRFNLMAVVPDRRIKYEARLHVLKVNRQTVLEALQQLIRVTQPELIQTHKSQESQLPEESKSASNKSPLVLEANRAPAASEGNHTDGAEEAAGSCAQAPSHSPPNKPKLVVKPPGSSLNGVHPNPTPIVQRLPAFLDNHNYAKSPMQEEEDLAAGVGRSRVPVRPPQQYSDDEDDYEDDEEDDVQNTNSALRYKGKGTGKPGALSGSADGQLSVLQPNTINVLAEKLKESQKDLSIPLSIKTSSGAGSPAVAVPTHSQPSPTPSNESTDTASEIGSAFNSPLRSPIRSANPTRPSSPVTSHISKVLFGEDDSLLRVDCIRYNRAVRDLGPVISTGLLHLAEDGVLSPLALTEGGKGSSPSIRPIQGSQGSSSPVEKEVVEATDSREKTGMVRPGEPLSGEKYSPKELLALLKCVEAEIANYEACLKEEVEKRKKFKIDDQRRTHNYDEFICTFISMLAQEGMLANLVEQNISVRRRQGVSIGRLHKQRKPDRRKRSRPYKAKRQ
How it was run: as §1

[4] = target: EIF3F (UniProt O00303)
How it was run: as §1

[5] = target: EIF3H (UniProt O15372)
How it was run: as §1

[6] = target: T3, FAM105A (UniProt Q9NUU6)
T3 sequence (whole entry): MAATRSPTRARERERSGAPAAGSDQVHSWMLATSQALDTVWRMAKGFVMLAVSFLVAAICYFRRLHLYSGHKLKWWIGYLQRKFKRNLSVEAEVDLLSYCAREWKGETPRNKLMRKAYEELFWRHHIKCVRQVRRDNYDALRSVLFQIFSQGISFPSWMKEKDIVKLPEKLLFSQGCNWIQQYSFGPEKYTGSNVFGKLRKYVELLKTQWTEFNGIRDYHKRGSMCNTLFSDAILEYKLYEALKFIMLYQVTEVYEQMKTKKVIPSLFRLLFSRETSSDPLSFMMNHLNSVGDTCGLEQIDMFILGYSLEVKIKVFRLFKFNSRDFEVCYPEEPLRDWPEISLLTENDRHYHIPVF
How it was run: as §1

[7] = target: OTUB1 (UniProt Q96FW1)
How it was run: as §1

[8] = target: T4, OTUD4 (UniProt Q01804)
T4 sequence (whole entry): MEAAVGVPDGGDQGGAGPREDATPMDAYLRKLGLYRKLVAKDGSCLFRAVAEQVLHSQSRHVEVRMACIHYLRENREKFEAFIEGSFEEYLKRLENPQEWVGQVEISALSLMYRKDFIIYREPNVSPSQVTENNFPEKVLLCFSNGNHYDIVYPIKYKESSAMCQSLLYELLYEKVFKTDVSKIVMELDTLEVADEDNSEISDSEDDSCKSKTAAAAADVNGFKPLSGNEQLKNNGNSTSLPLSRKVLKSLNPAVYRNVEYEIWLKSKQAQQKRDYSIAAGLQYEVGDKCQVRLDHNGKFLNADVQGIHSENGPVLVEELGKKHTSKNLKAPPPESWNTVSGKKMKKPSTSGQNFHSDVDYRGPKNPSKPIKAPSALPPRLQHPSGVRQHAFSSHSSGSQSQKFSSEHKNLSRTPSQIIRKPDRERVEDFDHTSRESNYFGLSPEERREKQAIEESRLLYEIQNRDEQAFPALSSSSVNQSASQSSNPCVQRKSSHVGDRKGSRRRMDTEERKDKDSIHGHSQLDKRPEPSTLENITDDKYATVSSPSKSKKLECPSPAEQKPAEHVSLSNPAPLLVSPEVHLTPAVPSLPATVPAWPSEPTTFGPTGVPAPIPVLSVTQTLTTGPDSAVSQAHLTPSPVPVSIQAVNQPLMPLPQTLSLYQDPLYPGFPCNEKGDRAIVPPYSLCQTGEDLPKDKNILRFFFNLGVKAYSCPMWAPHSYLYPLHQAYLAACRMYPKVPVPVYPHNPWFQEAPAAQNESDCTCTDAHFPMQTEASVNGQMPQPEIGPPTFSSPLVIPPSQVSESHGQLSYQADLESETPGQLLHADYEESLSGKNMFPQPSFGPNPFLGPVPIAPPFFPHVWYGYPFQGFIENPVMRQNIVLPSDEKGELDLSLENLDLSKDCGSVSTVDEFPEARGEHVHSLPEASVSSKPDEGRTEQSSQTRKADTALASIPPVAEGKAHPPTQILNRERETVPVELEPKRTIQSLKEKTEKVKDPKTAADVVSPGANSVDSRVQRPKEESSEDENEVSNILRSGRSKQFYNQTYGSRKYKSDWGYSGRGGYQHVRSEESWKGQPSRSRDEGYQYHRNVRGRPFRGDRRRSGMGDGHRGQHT
How it was run: as §1

[9] = target: T5, OTUD5 (UniProt Q96G74)
T5 sequence (whole entry): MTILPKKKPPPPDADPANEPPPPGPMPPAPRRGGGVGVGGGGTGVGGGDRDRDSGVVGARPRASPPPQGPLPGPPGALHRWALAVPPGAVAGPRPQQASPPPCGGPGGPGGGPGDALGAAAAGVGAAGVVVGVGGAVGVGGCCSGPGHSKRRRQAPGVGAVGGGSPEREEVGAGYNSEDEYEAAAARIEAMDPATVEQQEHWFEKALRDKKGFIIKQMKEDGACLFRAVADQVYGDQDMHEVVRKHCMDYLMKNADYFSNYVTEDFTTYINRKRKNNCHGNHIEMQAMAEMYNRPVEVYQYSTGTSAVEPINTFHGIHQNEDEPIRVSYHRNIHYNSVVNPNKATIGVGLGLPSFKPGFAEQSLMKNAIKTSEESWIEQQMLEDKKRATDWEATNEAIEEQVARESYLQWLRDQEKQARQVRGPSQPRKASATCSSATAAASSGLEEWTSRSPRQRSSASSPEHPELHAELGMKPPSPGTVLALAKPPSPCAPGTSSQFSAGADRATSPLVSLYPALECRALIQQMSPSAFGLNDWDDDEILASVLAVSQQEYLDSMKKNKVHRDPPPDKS
How it was run: as §1

Measured: log2 ratio of Biotin-Ahx-Ub-VS probe labelling

Chain of EIF3H (O15372 whole entry): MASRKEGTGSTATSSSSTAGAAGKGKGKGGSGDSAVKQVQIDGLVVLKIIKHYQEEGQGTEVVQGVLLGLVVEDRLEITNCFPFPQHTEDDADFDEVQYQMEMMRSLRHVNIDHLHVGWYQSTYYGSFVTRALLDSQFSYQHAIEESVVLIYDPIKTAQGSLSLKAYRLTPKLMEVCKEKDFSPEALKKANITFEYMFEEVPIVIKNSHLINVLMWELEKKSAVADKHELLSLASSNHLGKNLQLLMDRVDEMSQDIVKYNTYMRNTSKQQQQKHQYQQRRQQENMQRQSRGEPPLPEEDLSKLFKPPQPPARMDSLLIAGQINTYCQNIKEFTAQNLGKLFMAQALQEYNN
Chain of EIF3F (O00303 whole entry): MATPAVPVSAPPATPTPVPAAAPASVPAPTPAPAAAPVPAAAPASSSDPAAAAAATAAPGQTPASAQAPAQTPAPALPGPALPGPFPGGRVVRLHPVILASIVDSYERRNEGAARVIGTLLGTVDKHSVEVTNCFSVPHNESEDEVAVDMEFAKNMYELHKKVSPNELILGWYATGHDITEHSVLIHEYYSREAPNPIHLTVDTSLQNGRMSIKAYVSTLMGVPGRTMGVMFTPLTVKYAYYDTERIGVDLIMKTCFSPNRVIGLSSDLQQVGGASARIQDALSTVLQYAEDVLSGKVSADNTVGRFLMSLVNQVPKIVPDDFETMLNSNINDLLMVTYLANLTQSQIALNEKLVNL
Chain of ATXN3 (P54252 whole entry): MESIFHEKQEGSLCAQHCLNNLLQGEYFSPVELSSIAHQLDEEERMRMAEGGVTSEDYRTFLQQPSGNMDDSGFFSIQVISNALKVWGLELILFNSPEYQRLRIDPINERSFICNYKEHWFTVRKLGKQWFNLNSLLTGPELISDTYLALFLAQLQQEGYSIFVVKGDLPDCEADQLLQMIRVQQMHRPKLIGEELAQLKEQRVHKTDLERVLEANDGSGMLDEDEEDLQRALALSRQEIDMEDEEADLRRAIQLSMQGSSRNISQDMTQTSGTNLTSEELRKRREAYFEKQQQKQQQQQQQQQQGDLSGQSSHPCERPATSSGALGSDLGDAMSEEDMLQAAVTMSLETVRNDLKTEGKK
Chain of OTUB1 (Q96FW1 whole entry): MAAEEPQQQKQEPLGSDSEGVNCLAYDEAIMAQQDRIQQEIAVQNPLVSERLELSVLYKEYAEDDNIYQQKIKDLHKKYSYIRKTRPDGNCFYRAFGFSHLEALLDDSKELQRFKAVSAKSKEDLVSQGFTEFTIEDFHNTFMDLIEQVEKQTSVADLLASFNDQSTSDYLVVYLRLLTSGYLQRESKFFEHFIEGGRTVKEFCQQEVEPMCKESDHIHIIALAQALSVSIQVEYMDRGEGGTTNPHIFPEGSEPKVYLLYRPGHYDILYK

O=C(CCl)N(Cc1ccsc1)C1CC1
inactive: [1] 0.115 | [2] -0.173 | [3] -0.841 | [4] -0.0964 | [5] 0.0796 | [6] -0.378 | [7] -0.191 | [8] -0.285 | [9] -0.657
